From PMC5540273 (PLoS ONE, 2017)
Read-outs that look alike come from different tables or passages of the source.

What was measured:
CDC2L2 = conditions: concentration: 1 μM, replicates: in singlicate; n = 1
CDC2L5 = tested on: T1, CDC2L5; conditions: n = 1
T1 construct: gene CDK13

CDK11 = tested on: T2, CDK11; conditions: concentration: 1 μM, replicates: in singlicate; n = 1
T2 construct: gene CDK19

CDK2 = conditions: concentration: 1 μM, replicates: in singlicate; n = 1
CDK3 = conditions: concentration: 1 μM, replicates: in singlicate; n = 1
CDK4-cyclinD1 = conditions: n = 1
CDK4-cyclinD3 = conditions: n = 1
CDK4 = conditions: n = 1
CDK5 = conditions: concentration: 1 μM, replicates: in singlicate; n = 1
CDK7 = conditions: concentration: 1 μM, replicates: in singlicate; n = 1
CDK8 = conditions: concentration: 1 μM, replicates: in singlicate; n = 1
CDK9 = conditions: concentration: 1 μM, replicates: in singlicate; n = 1
CDKL1 = conditions: concentration: 1 μM, replicates: in singlicate; n = 1
CDKL2 = conditions: concentration: 1 μM, replicates: in singlicate; n = 1
CDKL3 = conditions: concentration: 1 μM, replicates: in singlicate; n = 1
CDKL5 = conditions: concentration: 1 μM, replicates: in singlicate; n = 1
CHEK1 = conditions: concentration: 1 μM, replicates: in singlicate; n = 1
CHEK2 = conditions: concentration: 1 μM, replicates: in singlicate; n = 1
CIT = conditions: concentration: 1 μM, replicates: in singlicate; n = 1
CLK1 = conditions: concentration: 1 μM, replicates: in singlicate; n = 1
[1] = concentration: 1 μM, replicates: in singlicate
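Note: KINOMEscan kinase panel screen.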

For Cc1cc(-c2c(-c3ccc(F)cc3)ncn2CCCN2CCOCC2)nc(N)n1 [SB-222517], the “%Inh” value (CDC2L2) was 8%, the “%Inh” value (CDC2L5; [1]) was 0% and the “%Inh” value (CDK11) was 22%. For the same compound, the “%Inh” value (CDK2) was 0%, the “%Inh” value (CDK3) was 18% and the “%Inh” value (CDK4-cyclinD1; [1]) was 0%. For the same compound, the “%Inh” value (CDK4-cyclinD3; [1]) was 0%, the “%Inh” value (CDK4; [1]) was 24% and the “%Inh” value (CDK5) was 14%. The “%Inh” value (CDK7) was 11%, the “%Inh” value (CDK8) was 0% and the “%Inh” value (CDK9) was 0%. The “%Inh” value (CDKL1) was 30%, the “%Inh” value (CDKL2) was 0% and the “%Inh” value (CDKL3) was 35%. The “%Inh” value (CDKL5) was 7%, the “%Inh” value (CHEK1) was 0% and the “%Inh” value (CHEK2) was 0%. For the same compound, the “%Inh” value (CIT) was 2% and the “%Inh” value (CLK1) was 0%.
For CSc1ccc(NC2=C(c3ccc(Cl)cc3)C(=O)NC2=O)cc1 [SB-317658], the “%Inh” value (CDC2L2) was 2%, the “%Inh” value (CDC2L5; [1]) was 0% and the “%Inh” value (CDK11) was 0%. For the same compound, the “%Inh” value (CDK2) was 6%, the “%Inh” value (CDK3) was 18% and the “%Inh” value (CDK4-cyclinD1; [1]) was 0%. For the same compound, the “%Inh” value (CDK4-cyclinD3; [1]) was 0%, the “%Inh” value (CDK4; [1]) was 12% and the “%Inh” value (CDK5) was 28%. The “%Inh” value (CDK7) was 36%, the “%Inh” value (CDK8) was 0% and the “%Inh” value (CDK9) was 0%. For the same compound, the “%Inh” value (CDKL1) was 0%, the “%Inh” value (CDKL2) was 0% and the “%Inh” value (CDKL3) was 0%. For the same compound, the “%Inh” value (CDKL5) was 0%, the “%Inh” value (CHEK1) was 0% and the “%Inh” value (CHEK2) was 13%. For the same compound, the “%Inh” value (CIT) was 0% and the “%Inh” value (CLK1) was 17%.
CN(C)CCNS(=O)(=O)c1ccc(-c2ccnc3[nH]ccc23)cc1 [GSK977620] was tested, and the “%Inh” value (CDC2L2) was 0%, the “%Inh” value (CDC2L5; [1]) was 0% and the “%Inh” value (CDK11) was 5%. The “%Inh” value (CDK2) was 0%, the “%Inh” value (CDK3) was 0% and the “%Inh” value (CDK4-cyclinD1; [1]) was 0%. The “%Inh” value (CDK4-cyclinD3; [1]) was 0%, the “%Inh” value (CDK4; [1]) was 11% and the “%Inh” value (CDK5) was 0%. The “%Inh” value (CDK7) was 45%, the “%Inh” value (CDK8) was 0% and the “%Inh” value (CDK9) was 0%. For the same compound, the “%Inh” value (CDKL1) was 0%, the “%Inh” value (CDKL2) was 8% and the “%Inh” value (CDKL3) was 0%. The “%Inh” value (CDKL5) was 0%, the “%Inh” value (CHEK1) was 35% and the “%Inh” value (CHEK2) was 27%. The “%Inh” value (CIT) was 27% and the “%Inh” value (CLK1) was 88%.
For O=C(Nc1n[nH]c2nc(-c3ccccc3)ccc12)C1CC1 [SB-708999], the “%Inh” value (CDC2L2) was 0%, the “%Inh” value (CDC2L5; [1]) was 27% and the “%Inh” value (CDK11) was 0%. For the same compound, the “%Inh” value (CDK2) was 45%, the “%Inh” value (CDK3) was 35% and the “%Inh” value (CDK4-cyclinD1; [1]) was 61%. The “%Inh” value (CDK4-cyclinD3; [1]) was 0%, the “%Inh” value (CDK4; [1]) was 12% and the “%Inh” value (CDK5) was 2%. The “%Inh” value (CDK7) was 10%, the “%Inh” value (CDK8) was 36% and the “%Inh” value (CDK9) was 0%. For the same compound, the “%Inh” value (CDKL1) was 2%, the “%Inh” value (CDKL2) was 88% and the “%Inh” value (CDKL3) was 10%. For the same compound, the “%Inh” value (CDKL5) was 0%, the “%Inh” value (CHEK1) was 0% and the “%Inh” value (CHEK2) was 0%. For the same compound, the “%Inh” value (CIT) was 7% and the “%Inh” value (CLK1) was 86%.
In the case of CN(c1ccc(NC(=O)Nc2cccc(Cl)c2)cc1)c1ccnc(N)n1.Cl [GW830707], the “%Inh” value (CDC2L2) is reported as 12%, the “%Inh” value (CDC2L5; [1]) is reported as 43% and the “%Inh” value (CDK11) is reported as 77%. For the same compound, the “%Inh” value (CDK2) was 9%, the “%Inh” value (CDK3) was 0% and the “%Inh” value (CDK4-cyclinD1; [1]) was 57%. For the same compound, the “%Inh” value (CDK4-cyclinD3; [1]) was 0%, the “%Inh” value (CDK4; [1]) was 4% and the “%Inh” value (CDK5) was 5%. For the same compound, the “%Inh” value (CDK7) was 24%, the “%Inh” value (CDK8) was 85% and the “%Inh” value (CDK9) was 0%. For the same compound, the “%Inh” value (CDKL1) was 0%, the “%Inh” value (CDKL2) was 39% and the “%Inh” value (CDKL3) was 0%. The “%Inh” value (CDKL5) was 0%, the “%Inh” value (CHEK1) was 0% and the “%Inh” value (CHEK2) was 7%. The “%Inh” value (CIT) was 9% and the “%Inh” value (CLK1) was 0%.
O=C(Nc1n[nH]c2nc(-c3cccc(O)c3)ccc12)C1CC1 [SB-711805] was tested, and the “%Inh” value (CDC2L2) was 0%, the “%Inh” value (CDC2L5; [1]) was 46% and the “%Inh” value (CDK11) was 0%. The “%Inh” value (CDK2) was 38%, the “%Inh” value (CDK3) was 49% and the “%Inh” value (CDK4-cyclinD1; [1]) was 20%. The “%Inh” value (CDK4-cyclinD3; [1]) was 25%, the “%Inh” value (CDK4; [1]) was 15% and the “%Inh” value (CDK5) was 0%. The “%Inh” value (CDK7) was 23%, the “%Inh” value (CDK8) was 0% and the “%Inh” value (CDK9) was 0%. The “%Inh” value (CDKL1) was 30%, the “%Inh” value (CDKL2) was 80% and the “%Inh” value (CDKL3) was 0%. The “%Inh” value (CDKL5) was 9%, the “%Inh” value (CHEK1) was 0% and the “%Inh” value (CHEK2) was 25%. For the same compound, the “%Inh” value (CIT) was 21% and the “%Inh” value (CLK1) was 20%.
For Cc1nn2c(=O)cc(N3CCO[C@H](C)C3)nc2n1Cc1cccc(Cl)c1Cl [GSK2373693], the “%Inh” value (CDC2L2) was 4%, the “%Inh” value (CDC2L5; [1]) was 0% and the “%Inh” value (CDK11) was 3%. For the same compound, the “%Inh” value (CDK2) was 54%, the “%Inh” value (CDK3) was 76% and the “%Inh” value (CDK4-cyclinD1; [1]) was 53%. For the same compound, the “%Inh” value (CDK4-cyclinD3; [1]) was 2%, the “%Inh” value (CDK4; [1]) was 13% and the “%Inh” value (CDK5) was 0%. The “%Inh” value (CDK7) was 0%, the “%Inh” value (CDK8) was 0% and the “%Inh” value (CDK9) was 2%. The “%Inh” value (CDKL1) was 1%, the “%Inh” value (CDKL2) was 11% and the “%Inh” value (CDKL3) was 0%. The “%Inh” value (CDKL5) was 0%, the “%Inh” value (CHEK1) was 26% and the “%Inh” value (CHEK2) was 0%. The “%Inh” value (CIT) was 21% and the “%Inh” value (CLK1) was 55%.
With Nc1ncnc2scc(-c3ccc(NC(=O)Cc4cc(F)ccc4F)cc3)c12.O=C(O)C(F)(F)F [SB-731254-M] the “%Inh” value (CDC2L2) was 36%, the “%Inh” value (CDC2L5; [1]) was 0% and the “%Inh” value (CDK11) was 99%. The “%Inh” value (CDK2) was 0%, the “%Inh” value (CDK3) was 0% and the “%Inh” value (CDK4-cyclinD1; [1]) was 0%. For the same compound, the “%Inh” value (CDK4-cyclinD3; [1]) was 11%, the “%Inh” value (CDK4; [1]) was 0% and the “%Inh” value (CDK5) was 2%. For the same compound, the “%Inh” value (CDK7) was 0%, the “%Inh” value (CDK8) was 93.8% and the “%Inh” value (CDK9) was 0%. The “%Inh” value (CDKL1) was 30%, the “%Inh” value (CDKL2) was 28% and the “%Inh” value (CDKL3) was 2%. The “%Inh” value (CDKL5) was 5%, the “%Inh” value (CHEK1) was 9% and the “%Inh” value (CHEK2) was 0%. The “%Inh” value (CIT) was 12% and the “%Inh” value (CLK1) was 16%.
With COc1cccc(C2=C(Nc3cccc(O)c3)C(=O)NC2=O)c1 [SB-390771] the “%Inh” value (CDC2L2) was 15%, the “%Inh” value (CDC2L5; [1]) was 0% and the “%Inh” value (CDK11) was 0%. The “%Inh” value (CDK2) was 18%, the “%Inh” value (CDK3) was 13% and the “%Inh” value (CDK4-cyclinD1; [1]) was 0%. The “%Inh” value (CDK4-cyclinD3; [1]) was 0%, the “%Inh” value (CDK4; [1]) was 0% and the “%Inh” value (CDK5) was 0%. The “%Inh” value (CDK7) was 98.3%, the “%Inh” value (CDK8) was 17% and the “%Inh” value (CDK9) was 0%. The “%Inh” value (CDKL1) was 86%, the “%Inh” value (CDKL2) was 7% and the “%Inh” value (CDKL3) was 0%. For the same compound, the “%Inh” value (CDKL5) was 0%, the “%Inh” value (CHEK1) was 0% and the “%Inh” value (CHEK2) was 0%. For the same compound, the “%Inh” value (CIT) was 4% and the “%Inh” value (CLK1) was 73%.
In the case of Cn1cc(-c2cnc(N)c3c(-c4ccc5c(c4)CCN5C(=O)Cc4ccccc4)csc23)cn1 [GSK2593074], the “%Inh” value (CDC2L5; 1 µM) is reported as 0%, the “%Inh” value (CDK4-cyclinD1; 1 µM) is reported as 0% and the “%Inh” value (CDK4-cyclinD3; 1 µM) is reported as 0%. For the same compound, the “%Inh” value (CDK4; 1 µM) was 0%.
